Inconclusive results are not listed. A structure can be active in one record and inactive in another. Active and inactive are the calls of the source. The call rests on the fitted dose curve.
What was measured:
[1] = biological target: Acetylcholinesterase (Homo sapiens) (UniProt P22303); assay: Acetylcholinesterase (AChE) small molecule antagonists: colormetric cell-based qHTS assay (AID 1347395); further: nearly all actives have a fitted effect of over 30% in size; further: potency means the concentration at half of the fitted maximal effect
Chain of Acetylcholinesterase (Homo sapiens) (P22303 whole entry, looked up): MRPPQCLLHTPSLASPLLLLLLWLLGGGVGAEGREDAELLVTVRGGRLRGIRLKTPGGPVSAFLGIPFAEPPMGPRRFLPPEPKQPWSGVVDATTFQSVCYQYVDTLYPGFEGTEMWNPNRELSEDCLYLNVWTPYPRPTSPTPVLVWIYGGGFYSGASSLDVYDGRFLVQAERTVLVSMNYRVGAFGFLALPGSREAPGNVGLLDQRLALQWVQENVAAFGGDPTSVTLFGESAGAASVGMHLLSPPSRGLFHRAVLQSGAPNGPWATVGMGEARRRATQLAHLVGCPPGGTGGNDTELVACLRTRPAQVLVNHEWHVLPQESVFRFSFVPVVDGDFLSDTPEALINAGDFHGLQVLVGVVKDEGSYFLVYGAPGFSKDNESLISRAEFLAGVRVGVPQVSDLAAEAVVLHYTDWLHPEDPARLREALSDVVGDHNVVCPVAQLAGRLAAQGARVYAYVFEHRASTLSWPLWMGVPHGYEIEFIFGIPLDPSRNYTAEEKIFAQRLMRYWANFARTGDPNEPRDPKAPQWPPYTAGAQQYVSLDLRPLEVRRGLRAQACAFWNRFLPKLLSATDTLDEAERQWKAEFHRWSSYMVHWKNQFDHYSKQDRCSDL
Outline: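 Colorimetric readout: DTNB quantifies thiocholine from acetylthiocholine hydrolysed by endogenous AChE of SH-SY5Y cells (2,000/well, plated overnight). Compound pretreatment 30 min, substrate incubation 90 min, both 37 C.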

[2] = biological target: Acetylcholinesterase (Homo sapiens) (UniProt P22303); assay: Acetylcholinesterase (AChE) small molecule antagonists: enzyme-based qHTS assay (AID 1347397); conditions: Potency: AChE enzyme activity inhibition; outcome: AChE enzyme activity inhibition; further: nearly all actives have a fitted effect of over 55% in size; further: potency means the concentration at half of the fitted maximal effect
Outline: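 rhAChE 50 mU/mL (dispensed) + cpd or DMSO, 30 min RT; add DTNB/acetylthiocholine cocktail, 10 min RT; colorimetric thiocholine readout. qHTS, 1536-well format.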

[3] = biological target: Acetylcholinesterase (Homo sapiens) (UniProt P22303); assay: Acetylcholinesterase (AChE) small molecule antagonists: fluorescence cell-based qHTS assay (AID 1347398); conditions: Potency: AChE activity; outcome: AChE activity; further: nearly all actives have a fitted effect of over 50% in size; further: potency means the concentration at half of the fitted maximal effect
Outline: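 Read-out is Thiolite Green fluorescence at Ex/Em = 490/520 nm, formed by reaction with thiocholine released when cellular AChE in SH-SY5Y cells hydrolyzes acetylthiocholine. Compounds were preincubated 30 min at 37 C before substrate.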

[4] = biological target: Acetylcholinesterase (Homo sapiens) (UniProt P22303); assay: Acetylcholinesterase (AChE) small molecule antagonists: enzyme-based qHTS assay with human liver microsomes (AID 1347399); conditions: Potency: qHTS inhibition; outcome: qHTS inhibition; further: nearly all actives have a fitted effect of over 60% in size
Outline: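 Recombinant human AChE (50 mU/mL in the enzyme mix) and human liver microsomes (0.25 mg/mL final) were preincubated with compound and NADPH (0.25 mg/mL final) for 30 min at 37 C. Acetylthiocholine/DTNB was then added; thiocholine was read colorimetrically after 10 min at room temperature.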
On the % scale 0 is the no-effect control and ±100 the full control effect.

O=C(c1ccccc1)c1ccccc1O
inactive: Potency [1] | Potency [2] | Potency [3] | Potency [4]

Nc1nc(Cl)nc2c1ncn2[C@H]1C[C@H](O)[C@@H](CO)O1
inactive: Potency [1] | Potency [2] | Potency [3] | Potency [4]

Cc1nc2sccn2c(=O)c1CCN1CCC(=C(c2ccc(F)cc2)c2ccc(F)cc2)CC1
inactive: Potency [4]
active: Potency [1] 30.9 µM | Potency [2] 38.9 µM | Potency [3] 15.5 µM

Cc1ccc(S(=O)(=O)NC(=O)NN2CCCCCC2)cc1
inactive: Potency [1] | Potency [2] | Potency [3] | Potency [4]

COC(=O)C1=C(C)NC(C)=C(C(=O)OCC(C)=O)C1c1ccccc1[N+](=O)[O-] (stereo not given)
inactive: Potency [1] | Potency [2] | Potency [3] | Potency [4]

F[B-](F)(F)F
inactive: Potency [1] | Potency [2] | Potency [3] | Potency [4]

O=C1c2ccccc2C(=O)C1c1ccccc1
inactive: Potency [1] | Potency [2] | Potency [3] | Potency [4]

O=C(Nc1ccc2c(c1)Cc1ccccc1-2)C(F)(F)F
inactive: Potency [1] | Potency [2] | Potency [3] | Potency [4]

O=c1c2ccccc2oc2ccccc12
inactive: Potency [1] | Potency [2] | Potency [3] | Potency [4]

O=[N+]([O-])c1ccc(O)c2ncccc12
inactive: Potency [1] | Potency [2] | Potency [3] | Potency [4]

Cn1cnc([N+](=O)[O-])c1Sc1ncnc2nc[nH]c12
inactive: Potency [1] | Potency [2] | Potency [3] | Potency [4]

Nc1cc(=O)[nH]c(N)n1
inactive: Potency [1] | Potency [2] | Potency [3] | Potency [4]

COCN(COC)c1nc(N(COC)COC)nc(N(COC)COC)n1
inactive: Potency [1] | Potency [2] | Potency [3] | Potency [4]

NCCc1ccc(O)c(O)c1
inactive: outcome [1] | outcome [2] | outcome [3] | outcome [4]

CCCCCC(CO)CCC (stereo not given)
inactive: Potency [1] | Potency [2] | Potency [3] | Potency [4]

O=c1[nH]cc(F)c(=O)[nH]1
20.8 µM (active) and inactive: Potency [1]
inactive: Potency [2] | Potency [3] | Potency [4]

c1ccc(OCCOc2ccccc2)cc1
inactive: Potency [1] | Potency [2] | Potency [3] | Potency [4]

c1ccc2c(c1)-c1cccc3c1c-2cc1ccccc13
inactive: Potency [1] | Potency [2] | Potency [3] | Potency [4]

Cc1c(C2(c3cc(Br)c(O)c(Br)c3C)OS(=O)(=O)c3ccccc32)cc(Br)c(O)c1Br
inactive: Potency [1] | Potency [2] | Potency [3] | Potency [4]

CN1CCN(C(c2ccccc2)c2ccccc2)CC1
inactive: Potency [1] | Potency [2] | Potency [3] | Potency [4]

Oc1ccc(Sc2ccc(O)cc2)cc1
inactive: Potency [1] | Potency [2] | Potency [3] | Potency [4]

COc1cc(/C=C/C(=O)O[C@H]2CC[C@]34C[C@]35CC[C@]3(C)[C@@H]([C@H](C)CCC=C(C)C)CC[C@@]3(C)[C@@H]5CC[C@H]4C2(C)C)ccc1O
inactive: Potency [1] | Potency [2] | Potency [3] | Potency [4]

O=[N+]([O-])c1cc(N(CCO)CCO)ccc1NCCO
inactive: Potency [1] | Potency [2] | Potency [3] | Potency [4]

CC1(C)OC[C@@H](COC(=O)CCc2ccc(OC[C@@H](O)CNCCNC(=O)N3CCOCC3)cc2)O1
inactive: Potency [1] | Potency [2] | Potency [3] | Potency [4]

COC(=O)C(C)O (stereo not given)
inactive: Potency [1] | Potency [2] | Potency [3] | Potency [4]

CCCCCCCCC(CCCCCC)C(=O)O (stereo not given)
inactive: Potency [1] | Potency [2] | Potency [3] | Potency [4]

COC(=O)c1ccc(C(=O)OC)c(C(=O)OC)c1
inactive: Potency [1] | Potency [2] | Potency [3] | Potency [4]

CCCCOC(=O)CCCCCCCCC(=O)OCCCC
inactive: Potency [1] | Potency [2] | Potency [3] | Potency [4]

CSCC[C@H](NC(=O)[C@H](Cc1c[nH]c2ccccc12)NC(=O)CCNC(=O)OC(C)(C)C)C(=O)N[C@@H](CC(=O)O)C(=O)N[C@@H](Cc1ccccc1)C(N)=O
inactive: Potency [1] | Potency [2] | Potency [3] | Potency [4]

Nc1ccc2cc(S(=O)(=O)O)cc(O)c2c1
inactive: Potency [1] | Potency [2] | Potency [3] | Potency [4]

CCC(=O)C1CC(C(C)C)CC=C1C (stereo not given)
inactive: Potency [1] | Potency [2] | Potency [3] | Potency [4]

CCCCCCCCCCCCN1CCCCCC1=O
inactive: Potency [1] | Potency [2] | Potency [3] | Potency [4]

CCOc1ccc(NC(N)=O)cc1
inactive: Potency [1] | Potency [2] | Potency [3] | Potency [4]

CC12CCC(CC1=O)C2(C)C (stereo not given)
inactive: Potency [1] | Potency [2] | Potency [3] | Potency [4]

O=Cc1c(Cl)cccc1Cl
inactive: Potency [1] | Potency [2] | Potency [3] | Potency [4]

C[C@H]1C[C@H]2[C@@H]3CCC4=CC(=O)C=C[C@]4(C)[C@H]3C(=O)C[C@]2(C)[C@@]1(O)C(=O)CO
inactive: Potency [1] | Potency [2] | Potency [3] | Potency [4]

CCCC1C(CC)=CC(CC)=CN1c1ccccc1 (stereo not given)
inactive: Potency [1] | Potency [2] | Potency [3] | Potency [4]

CN=C(NC#N)NCCSCc1nc[nH]c1C
inactive: Potency [1] | Potency [2] | Potency [3] | Potency [4]

CCCOC(=O)c1cc(O)c(O)c(O)c1
inactive: Potency [1] | Potency [2] | Potency [3] | Potency [4]

Cc1cccc(C)c1O
inactive: Potency [1] | Potency [2] | Potency [3] | Potency [4]

O=C(O)CCc1nc2ccccc2[nH]1
inactive: Potency [1] | Potency [2] | Potency [3] | Potency [4]

O=C(O)CCCCCCC(=O)O
inactive: Potency [1] | Potency [2] | Potency [3] | Potency [4]

Cc1c(N(C)C)c(=O)n(-c2ccccc2)n1C
inactive: Potency [1] | Potency [2] | Potency [3] | Potency [4]

O=C1O[C@@H]2[C@@H](O)[C@H](O)O[C@@H]2[C@H]1O
inactive: Potency [1] | Potency [2] | Potency [3] | Potency [4]

CC(C)=CCC[C@](C)(O)[C@@H]1CC=C(C)CC1
inactive: Potency [1] | Potency [2] | Potency [3] | Potency [4]

O=C(Nc1cccc(C(F)(F)F)c1)c1cc(Br)cc(Br)c1O
inactive: Potency [1] | Potency [2] | Potency [3] | Potency [4]

CCC(=O)OC(C)(C)C1CC=C(C)CC1 (stereo not given)
inactive: Potency [1] | Potency [2] | Potency [3] | Potency [4]

CCC1(c2ccccc2)C(=O)NCNC1=O
inactive: Potency [1] | Potency [2] | Potency [3] | Potency [4]

Oc1ccc(Cc2ccccc2)cc1
inactive: Potency [1] | Potency [2] | Potency [3] | Potency [4]

CN1CCN(c2c(F)cc3c(=O)c(C(=O)O)cn4c3c2OCN4C)CC1
inactive: activity, negative = inhibition [1] 1.67% [at 23.6 µM] | activity change, negative = inhibition [2] 0.0377% [at 23.6 µM] | activity change, negative = inhibition [3] 5.01% [at 23.8 µM] | activity change, negative = inhibition [4] -0.167% [at 23.6 µM]

CC(C)C[C@H](NC(=O)[C@H](CCc1ccccc1)NC(=O)CN1CCOCC1)C(=O)N[C@@H](Cc1ccccc1)C(=O)N[C@@H](CC(C)C)C(=O)[C@@]1(C)CO1
inactive: Potency [1] | Potency [2] | Potency [3] | Potency [4]

CC(C)c1ccc2c(C(C)C)cc(C(C)C)c(S(=O)(=O)O)c2c1
inactive: Potency [1] | Potency [2] | Potency [3] | Potency [4]

CC(=O)c1nccs1
inactive: Potency [1] | Potency [2] | Potency [3] | Potency [4]

C=Cc1ccccn1
inactive: Potency [1] | Potency [2] | Potency [3] | Potency [4]

O=C(/C=C/c1ccc(O)c(O)c1)O[C@@H](C(=O)O)[C@@H](OC(=O)/C=C/c1ccc(O)c(O)c1)C(=O)O
inactive: Potency [1] | Potency [2] | Potency [3] | Potency [4]

Cc1c(O)cccc1O
inactive: Potency [1] | Potency [2] | Potency [3] | Potency [4]

CC(O)COCC(C)O (stereo not given)
inactive: Potency [1] | Potency [2] | Potency [3] | Potency [4]

C=CCc1ccc(OC)c(OC)c1
inactive: Potency [1] | Potency [2] | Potency [3] | Potency [4]

COc1ccccc1OCC(O)COC(N)=O (stereo not given)
inactive: Potency [1] | Potency [2] | Potency [3] | Potency [4]

OC(CCN1CCCCC1)(c1ccccc1)C1CCCCC1 (stereo not given)
inactive: outcome [1] | outcome [2] | outcome [3] | outcome [4]

Reference: PubChem BioAssay (Tox21)
